Several values for one entry are separate records, joined by “and”; a condition that tells them apart may be missing. Identical values can stand only once. Records with an inconclusive call do not appear. Activity calls are given as the source filed them. The call rests on the fitted dose curve; in most records, active means well fitted inhibition curve with a large enough effect; inconclusive means small, poorly fitted or top-dose-only effect; inactive means flat fitted curve, though single readings scatter.
tested on: KB-3-1; test: Cytotoxic Profiling of Annotated Libraries Using Quantitative High-Throughput Screening (AID 1296008); conditions: Five cell lines viability, CellTiter-Glo ATP luminescence, 48-72 h; max response: active compounds read low; further: nearly all actives have a fitted effect of over 60% in size
Outline: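 Compounds were pin-transferred onto cells and incubated 48 or 72 hr at 37 degree Celsius, 95% humidity. CellTiter-Glo was added, plates sat 10 min at room temperature, then ATP-coupled luminescence was imaged as the viability read-out.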
On the % scale 0 is the no-effect control and ±100 the full control effect.

SMILES	max response	outcome
CC(C)(C)C(=O)OCOC(=O)C1N2C(=O)CC2S(=O)(=O)C1(C)C (stereo not drawn)	-11.8% (inactive)	–
CN1C(CSCC(F)(F)F)Nc2cc(Cl)c(S(N)(=O)=O)cc2S1(=O)=O (stereo not drawn)	38.2% (inactive)	–
COc1ccccc1N1CCN(CCN2C(=O)CC3(CCCC3)CC2=O)CC1	1.39% (inactive)	–
Nc1nnnn1-c1ccccc1	7.05% (inactive)	–
C=CCOc1cc(Cl)ccc1C(=O)NCCN(CC)CC	6.3% (inactive)	–
OCCCc1ccccc1	-4.85% (inactive)	–
CC(=O)N(CC(O)CO)c1c(I)c(C(=O)NCCO)c(I)c(C(=O)NCC(O)CO)c1I (stereo not drawn)	-13% (inactive)	–
CN1C(=O)CC(C)(c2ccccc2)C1=O (stereo not drawn)	-1.96% (inactive)	–
CC(C(=O)O)c1ccc(/C=C2\CCCCC2=O)cc1 (stereo not drawn)	–	inactive
O=C(COCCOCCOCC(=O)Nc1c(I)cc(I)c(C(=O)O)c1I)Nc1c(I)cc(I)c(C(=O)O)c1I	-17% (inactive)	–
CCO[C@H](Cc1ccc(OCCc2ccc(OS(C)(=O)=O)cc2)cc1)C(=O)O	-10.5% (inactive)	–
O=C(OCC1(COC(=O)c2cccnc2)CCCC(COC(=O)c2cccnc2)(COC(=O)c2cccnc2)C1O)c1cccnc1	8.89% (inactive)	–
OC(CCCN1CCCCC1)(c1ccccc1)c1ccccc1	-5.63% (inactive)	–
C1=CC2C3C=CC(C3)C2C1 (stereo not drawn)	-6.71% (inactive)	–
C[N+]1(CC2COC(c3ccccc3)(c3ccccc3)O2)CCCCC1 (stereo not drawn)	-21.8% (inactive)	–
CC(C)=CCC/C(C)=C/CC/C(C)=C/CCC(=O)OC/C=C(\C)CCC=C(C)C	-12.9% (inactive)	–
Cc1ccc(/C=N/n2c(-c3ccccc3)csc2=S)cc1	-9.01% (inactive)	–
Cc1cccc(C)c1NC(=O)c1cc(S(N)(=O)=O)c(Cl)cc1O	-20.9% (inactive)	–
C[C@]12CCC(=O)C=C1CC[C@@H]1[C@@H]2[C@@H](O)C[C@@]2(C)[C@H]1CC[C@]2(O)C(=O)COC(=O)CCC(=O)O	-0.87% (inactive)	–

SMILES	max response	outcome
OCc1cccnc1	3.27% (inactive)	–
O=C(CO)[C@@H](O)[C@H](O)[C@@H](O)CO	-7.71% (inactive)	–
CCc1cc(S(=O)(=O)O)c2cc(C(C)C)cccc1-2	7.96% (inactive)	–
O=C(O)[C@H](O)[C@@H](O)[C@H](O[C@@H]1O[C@H](CO)[C@H](O)[C@H](O)[C@H]1O)[C@H](O)CO	-11.9% (inactive)	–
Cc1cc(O)c2c(O)c3c(O)cccc3cc2c1	-20.5% (inactive)	–
CCC(C(=O)NC(=O)NC(C)=O)c1ccccc1 (stereo not drawn)	0.82% (inactive)	–
CO/N=C(/C(=O)N[C@@H]1C(=O)N2C(C(=O)OCOC(=O)C(C)(C)C)=C(C)CS[C@H]12)c1csc(N)n1	-4.57% (inactive)	–
CC1(C)S[C@@H]2[C@H](NC(=O)C(c3ccccc3)S(=O)(=O)O)C(=O)N2[C@H]1C(=O)O (stereo partly drawn)	-0.526% (inactive)	–
C=CC[N+]1([C@H]2C[C@H]3[C@@H]4CC[C@H]5C[C@H](OC(C)=O)[C@@H](N6CCCCC6)C[C@]5(C)[C@H]4CC[C@]3(C)[C@H]2OC(=O)CC)CCCCC1	–	inactive
CCOc1ccc(NS(=O)(=O)c2ccc(N)cc2)nn1	-7.66% (inactive)	–
CCOC(=O)c1ccc(OCCN2C[C@H](O)[C@@H](O)[C@H](O)[C@H]2CO)cc1	–	inactive
Cc1ccc(O)cc1	-1.63% (inactive) and -10.4% (inactive)	–
O=P(O)(O)OCC(O)CO (stereo not drawn)	-6.39% (inactive)	–
COc1ccccc1OCC1CNC(=O)O1 (stereo not drawn)	-0.906% (inactive)	–
CN(C(=O)C(Cl)Cl)c1ccc(OC(=O)c2ccco2)cc1	-7.7% (inactive)	–
C[C@@]12CCC[C@H]1[C@@H]1CC[C@H]3C[C@@H](O)CC[C@]3(C)[C@H]1CC2	-1.74% (inactive)	–
O=C(O)CNC(=O)CNC(=O)CNC(=O)CSC(=O)c1ccccc1	4.32% (inactive)	–
CCN1CCN(C(=O)N[C@@H](C(=O)N[C@@H]2C(=O)N3[C@@H]2SC(C)(C)[C@H]3C(=O)O)c2ccccc2)C(=O)C1=O	-9.16% (inactive)	–
CC(=O)OCC(=O)[C@@]1(O)CCC2C3CCC4=CC(=O)CC[C@]4(C)C3[C@@H](O)C[C@@]21C (stereo partly drawn)	0.5% (inactive)	–

— PubChem BioAssay (NCATS)
